Data from PubChem BioAssay (NCATS).
Results filed as inconclusive are left out. The list shows a part of the results. Calls of active or inactive are those of the source. Unless noted, the call rests on the fitted dose curve; in most records, active means well fitted curve in either direction with a large enough effect (not every such curve was filed as active); inconclusive means small, poorly fitted or top-dose-only effect, or another doubt; inactive means flat fitted curve, though single readings scatter.

Legend:
[1] = molecular target: Lysosomal acid glucosylceramidase (Homo sapiens) (UniProt P04062); experiment: Glucocerebrosidase-p2 (AID 348; in the data active means potency below about 10 µM; further: potency means the concentration at half of the fitted maximal effect); settings: purified GBA, blue fluorogenic substrate, 40 min
Chain of Lysosomal acid glucosylceramidase (Homo sapiens) (P04062 whole entry, looked up): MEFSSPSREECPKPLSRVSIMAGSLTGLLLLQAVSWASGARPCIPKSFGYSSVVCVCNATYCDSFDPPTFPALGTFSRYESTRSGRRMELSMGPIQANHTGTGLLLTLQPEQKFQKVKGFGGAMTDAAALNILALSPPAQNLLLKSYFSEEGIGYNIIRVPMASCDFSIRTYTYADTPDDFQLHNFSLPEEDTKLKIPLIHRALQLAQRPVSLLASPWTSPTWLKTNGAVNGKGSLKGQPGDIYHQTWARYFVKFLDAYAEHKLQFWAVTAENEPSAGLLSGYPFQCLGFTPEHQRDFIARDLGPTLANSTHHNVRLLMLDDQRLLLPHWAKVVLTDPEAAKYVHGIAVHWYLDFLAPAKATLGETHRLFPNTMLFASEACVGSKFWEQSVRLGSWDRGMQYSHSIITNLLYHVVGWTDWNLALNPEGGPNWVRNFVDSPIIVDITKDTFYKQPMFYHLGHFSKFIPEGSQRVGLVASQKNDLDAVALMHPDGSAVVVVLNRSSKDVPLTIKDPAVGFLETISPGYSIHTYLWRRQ
Method in brief: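 Normal human glucocerebrosidase (0.2 nM) with blue fluorogenic substrate (80 uM final) in citrate/phosphate pH 5.9 with 10mM sodium taurocholate, 0.01% tween-20; 40 min RT, NaOH/glycine stop; fluorescence Ex 365/Em 440; AC50 from a titration from 0.6 nM upwards.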

[2] = AP1 Signaling Pathway (AID 357); settings: ME-180 AP-1-bla reporter, EGF-induced, beta-lactamase ratio, 5 h; at 7.69 µM (top of the series) unless noted;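 further: ME-180 reporter cells stimulated with EGF at its EC50 level; on the % scale 0 is the no-effect control and ±100 the full control effect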
Method in brief: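 Cells are seeded overnight, exposed to compound titrations and an EC50 level of EGF for 5 hours at 37 °C, then loaded with CCF4 dye for 2.5 hours. Beta-lactamase activity under the AP-1 element is read as a blue/green ratio.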

[3] = molecular target: Cytochrome P450 1A2 (Homo sapiens) (UniProt P05177); experiment: p450-cyp1a2 (AID 410; calls by dose curve; further: potency means the concentration at half of the fitted maximal effect;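 on activity change, negative = inhibition: -100% = full effect of reference inhibitor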)
Chain of Cytochrome P450 1A2 (Homo sapiens) (P05177 whole entry, looked up): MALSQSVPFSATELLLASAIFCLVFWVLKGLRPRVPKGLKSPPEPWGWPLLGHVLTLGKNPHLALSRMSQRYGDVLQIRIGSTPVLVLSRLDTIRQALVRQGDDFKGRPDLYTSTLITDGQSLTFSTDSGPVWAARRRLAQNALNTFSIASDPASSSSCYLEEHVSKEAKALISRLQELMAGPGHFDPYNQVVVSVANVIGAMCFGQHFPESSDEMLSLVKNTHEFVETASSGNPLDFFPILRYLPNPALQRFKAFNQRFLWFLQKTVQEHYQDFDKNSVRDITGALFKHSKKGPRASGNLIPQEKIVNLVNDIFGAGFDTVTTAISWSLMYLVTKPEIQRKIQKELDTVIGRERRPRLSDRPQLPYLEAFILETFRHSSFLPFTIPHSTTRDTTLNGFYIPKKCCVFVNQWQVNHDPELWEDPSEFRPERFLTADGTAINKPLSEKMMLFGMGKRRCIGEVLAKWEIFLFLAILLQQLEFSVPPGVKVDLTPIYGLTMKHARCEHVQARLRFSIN
Method in brief: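 O-Demethylation of luciferin 6' methyl ether by human CYP1A2 is monitored as luciferase luminescence. Substrate sits at Km (100uM); enzyme is 20nM. Values are scaled to 57 uM furafylline as maximal inhibition.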

[4] = NFAT Signaling Pathway (AID 444); settings: Jurkat NFAT-bla M1, carbachol, beta-lactamase ratio, 5 h; at 7.69 µM (top of the series) unless noted;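 further: carbachol stimulus at about its EC50 of 1 µM final; on the % scale 0 is the no-effect control and ±100 the full control effect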
Method in brief: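 Read-out: CCF4 FRET ratio (460 nm/530 nm) after 1 h RT dye loading, used for %activity and AC50 from titration series. Cells: Jurkat NFAT-β-lactamase/M1 line, treated with compound plus 1 uM carbachol for 5 h, 37 °C.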

[5] = Stat Signaling Pathway (AID 446); settings: ME-180 (cervical carcinoma) SIE beta-lactamase reporter, IL-6 stimulated, 5 h; at 7.69 µM (top of the series) unless noted;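 further: ME-180 cervical cancer cells given 40 pM IL-6 alongside compound; SIE-controlled beta-lactamase reporter measured as 460/530 nm FRET emission ratio; on the % scale 0 is the no-effect control and ±100 the full control effect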
Method in brief: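 Emission at 460 and 530 nm (excitation 405 nm) reports SIE-controlled beta-lactamase in ME-180 cells. Cells received compound with 40 pM IL-6 for 5 hrs at 37 C; data scaled between 300 pM IL-6 and 125 nM JAK-inhibitor controls.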

[6] = molecular target: Glucocorticoid receptor (Homo sapiens) (UniProt P04150); experiment: GR-EFC Redistribution (AID 451; calls by dose curve; further: potency means the concentration at half of the fitted maximal effect); settings: CHO-K1 GR-EFC translocation, beta-gal luminescence, 2 h
Chain of Glucocorticoid receptor (Homo sapiens) (P04150 whole entry, looked up, the tested form may be a part): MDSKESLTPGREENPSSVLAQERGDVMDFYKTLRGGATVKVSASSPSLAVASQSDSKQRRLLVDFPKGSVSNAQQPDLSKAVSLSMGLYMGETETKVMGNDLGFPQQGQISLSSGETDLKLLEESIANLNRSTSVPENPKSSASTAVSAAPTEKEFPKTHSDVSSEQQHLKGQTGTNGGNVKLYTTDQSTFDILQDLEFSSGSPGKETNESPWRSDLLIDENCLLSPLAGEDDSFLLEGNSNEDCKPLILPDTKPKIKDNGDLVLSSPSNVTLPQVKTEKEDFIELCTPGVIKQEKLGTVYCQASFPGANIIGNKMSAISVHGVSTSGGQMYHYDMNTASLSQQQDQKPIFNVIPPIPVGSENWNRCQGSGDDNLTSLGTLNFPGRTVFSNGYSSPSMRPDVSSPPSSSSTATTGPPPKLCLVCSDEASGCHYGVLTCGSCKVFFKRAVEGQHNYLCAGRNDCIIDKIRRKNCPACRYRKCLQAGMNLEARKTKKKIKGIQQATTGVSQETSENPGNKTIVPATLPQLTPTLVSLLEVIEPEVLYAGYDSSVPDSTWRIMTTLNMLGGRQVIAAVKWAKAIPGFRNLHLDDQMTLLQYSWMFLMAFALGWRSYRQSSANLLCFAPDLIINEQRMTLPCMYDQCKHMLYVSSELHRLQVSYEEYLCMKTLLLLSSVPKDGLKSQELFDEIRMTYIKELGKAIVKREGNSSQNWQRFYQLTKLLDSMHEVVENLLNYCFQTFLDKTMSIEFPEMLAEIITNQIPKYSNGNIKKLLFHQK
Method in brief: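 Translocation of GR-ED fusion to nuclear EA restores b-gal, read by luminescence after 1 h room-temperature detection. Engineered CHO-K1 biosensor cells, 1,000/well, exposed 2 h at 37 C to titrations up to 46 uM final.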

[7] = molecular target: Mitogen-activated protein kinase 10 (Mus musculus) (UniProt Q61831); experiment: JNK3 AlphaScreen Assay (AID 530);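 further: kinase came from lysate of stimulated human HepG2 cells; signal reports phosphorylation of biotinylated GST-cJun 1-79 at Ser73 with 10 µM ATP; on the % scale 0 is the no-effect control and ±100 the full control effect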
Method in brief: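 qHTS titrations with 15 min compound pre-incubation before adding ATP (10 uM final). Read-out: AlphaScreen of Ser73-phosphorylated biotin-GST-cJun using HepG2 lysate JNK3 activated by IL-1β and TNFα.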

[8] = molecular target: 3',5'-cyclic-AMP phosphodiesterase 4B (Homo sapiens) (UniProt Q07343); experiment: qHTS Assay for Inhibitors of PDE-IV (AID 607; active means well fitted activation curve with a large enough effect in the main read-out, with a control signal flat, not every such curve was filed as active; further: % of control where 0% means no effect)
Chain of 3',5'-cyclic-AMP phosphodiesterase 4B (Homo sapiens) (Q07343 whole entry, looked up): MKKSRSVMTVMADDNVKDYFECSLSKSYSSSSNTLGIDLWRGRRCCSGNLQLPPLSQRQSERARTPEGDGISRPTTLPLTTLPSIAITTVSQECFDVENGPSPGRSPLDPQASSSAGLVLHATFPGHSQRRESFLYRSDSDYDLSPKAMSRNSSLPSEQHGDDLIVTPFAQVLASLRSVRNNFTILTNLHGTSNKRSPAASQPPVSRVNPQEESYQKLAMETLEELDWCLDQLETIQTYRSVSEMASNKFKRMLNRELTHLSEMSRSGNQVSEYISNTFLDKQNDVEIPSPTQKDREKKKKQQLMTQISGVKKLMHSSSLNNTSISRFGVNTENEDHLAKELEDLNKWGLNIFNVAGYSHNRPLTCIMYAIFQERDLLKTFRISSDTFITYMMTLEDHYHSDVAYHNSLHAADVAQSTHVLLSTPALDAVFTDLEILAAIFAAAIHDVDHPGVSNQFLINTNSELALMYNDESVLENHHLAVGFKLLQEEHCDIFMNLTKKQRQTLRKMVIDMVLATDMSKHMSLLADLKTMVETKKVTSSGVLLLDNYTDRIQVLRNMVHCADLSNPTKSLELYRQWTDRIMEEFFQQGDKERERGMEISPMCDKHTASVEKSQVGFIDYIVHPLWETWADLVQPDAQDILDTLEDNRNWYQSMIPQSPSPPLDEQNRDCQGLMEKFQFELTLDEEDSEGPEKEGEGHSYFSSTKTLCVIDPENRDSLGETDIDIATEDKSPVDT
Method in brief: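 The readout is membrane depolarisation from a cAMP-sensing CNG channel, detected with a potential dye at ex 535/em 590. Cells were HEK293-derived (endogenous PDE-IV) at 1000 cells/well, titrated up to 22.9 uM final.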

[9] = molecular target: Cytochrome P450 2C9 (Homo sapiens) (UniProt P11712); experiment: qHTS Assay for Inhibitors and Substrates of Cytochrome P450 2C9 (AID 883; active means well fitted curve in the direction sought with a large enough effect; an effect the other way counts as inactive or inconclusive; further: on the % scale 0 is the no-effect control and ±100 the full control effect; nearly all actives have a fitted effect of over 60% in size)
Chain of Cytochrome P450 2C9 (Homo sapiens) (P11712 whole entry, looked up): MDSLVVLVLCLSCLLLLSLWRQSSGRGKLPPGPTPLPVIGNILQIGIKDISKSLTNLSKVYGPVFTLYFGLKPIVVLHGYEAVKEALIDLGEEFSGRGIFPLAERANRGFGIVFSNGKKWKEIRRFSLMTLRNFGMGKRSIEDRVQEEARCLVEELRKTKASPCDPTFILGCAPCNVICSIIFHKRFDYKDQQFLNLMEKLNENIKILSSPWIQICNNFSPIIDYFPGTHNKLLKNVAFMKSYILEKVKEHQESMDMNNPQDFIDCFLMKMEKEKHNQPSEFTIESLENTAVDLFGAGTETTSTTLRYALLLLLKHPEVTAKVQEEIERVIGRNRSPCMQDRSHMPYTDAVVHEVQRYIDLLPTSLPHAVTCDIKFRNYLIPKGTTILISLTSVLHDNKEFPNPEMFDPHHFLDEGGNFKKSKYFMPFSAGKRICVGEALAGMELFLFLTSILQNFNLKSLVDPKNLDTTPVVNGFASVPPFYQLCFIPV
Method in brief: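 Luminescent read-out of deoxyluciferin hydroxylation, normalized to 57uM sulphaphenazole (AC100). Reaction: 10nM enzyme, 100uM Luciferin-H (equal to KM), 25mM KPO4, 10 min compound preincubation, then 60 min with NADPH regeneration, both at 37C.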

[10] = molecular target: Cytochrome P450 2C19 (Homo sapiens) (UniProt P33261); experiment: qHTS Assay for Inhibitors and Substrates of Cytochrome P450 2C19 (AID 899; active means well fitted curve in the direction sought with a large enough effect; an effect the other way counts as inactive or inconclusive; further: on the % scale 0 is the no-effect control and ±100 the full control effect; nearly all actives have a fitted effect of over 60% in size)
Chain of Cytochrome P450 2C19 (Homo sapiens) (P33261 whole entry, looked up): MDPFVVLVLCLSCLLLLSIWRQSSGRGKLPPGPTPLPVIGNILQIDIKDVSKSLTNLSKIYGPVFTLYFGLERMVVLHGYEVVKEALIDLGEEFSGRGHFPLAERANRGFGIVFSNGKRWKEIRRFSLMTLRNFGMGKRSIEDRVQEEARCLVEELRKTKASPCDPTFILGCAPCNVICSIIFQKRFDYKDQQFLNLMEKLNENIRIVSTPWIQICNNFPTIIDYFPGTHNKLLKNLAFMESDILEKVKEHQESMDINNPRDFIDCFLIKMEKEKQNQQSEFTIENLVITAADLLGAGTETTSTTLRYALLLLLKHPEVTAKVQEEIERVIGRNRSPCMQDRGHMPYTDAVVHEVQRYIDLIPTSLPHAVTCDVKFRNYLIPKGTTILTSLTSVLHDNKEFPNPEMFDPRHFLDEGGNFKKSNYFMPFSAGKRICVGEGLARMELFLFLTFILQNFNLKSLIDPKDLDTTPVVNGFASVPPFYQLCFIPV
Method in brief: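 Luminescence readout of luciferin formed from 10uM Luciferin-H EGE (KM level) by 5 nM CYP2C19 in 50mM KPO4. 60 min NADPH-driven reaction at 37C after 10 min compound preincubation; data scaled to 57uM ketoconazole inhibition.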

[11] = molecular target: Glucocorticoid receptor (Homo sapiens) (UniProt P04150); experiment: GR-GFP Redistribution (AID 450;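 active means compounds whose dose series gives a full or clear partial fitted curve of increased nuclear translocation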; further: potency means the concentration at half of the fitted maximal effect); settings: U2OS GR-GFP nuclear translocation, laser cytometry, 2 h
[12] = molecular target: Dual specificity protein kinase CLK4 (Homo sapiens) (UniProt Q9HAZ1); experiment: qHTS Assay for Inhibitors of CDC-like Kinase 4 (Kinase-Glo Assay) (AID 1770; active means well fitted curve in the direction sought with a large enough effect; an effect the other way counts as inactive or inconclusive; further: on the % scale 0 is the no-effect control and ±100 the full control effect; nearly all actives have a fitted effect of over 65% in size)
Method in brief: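 Substrate mix (RS peptide 100 uM, ATP 1 uM) dispensed, compound pinned in, then Clk4 added to 25 nM final. Incubated 4.5 h at RT; Kinase-Glo reagent added, luminescence read after 5 min.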

[13] = molecular target: Ubiquitin carboxyl-terminal hydrolase 1 (Homo sapiens) (UniProt O94782); experiment: Inhibitors of USP1/UAF1: Pilot qHTS (AID 504865; active means well fitted curve in the direction sought with a large enough effect; an effect the other way counts as inactive or inconclusive;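 further: rhodamine fluorescence freed from ubiquitin-rhodamine substrate followed over time; top concentration of the series differs between compounds; on the % scale 0 is the no-effect control and ±100 the full control effect; nearly all actives have a fitted effect of over 35% in size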)
Chain of Ubiquitin carboxyl-terminal hydrolase 1 (Homo sapiens) (O94782 whole entry, looked up): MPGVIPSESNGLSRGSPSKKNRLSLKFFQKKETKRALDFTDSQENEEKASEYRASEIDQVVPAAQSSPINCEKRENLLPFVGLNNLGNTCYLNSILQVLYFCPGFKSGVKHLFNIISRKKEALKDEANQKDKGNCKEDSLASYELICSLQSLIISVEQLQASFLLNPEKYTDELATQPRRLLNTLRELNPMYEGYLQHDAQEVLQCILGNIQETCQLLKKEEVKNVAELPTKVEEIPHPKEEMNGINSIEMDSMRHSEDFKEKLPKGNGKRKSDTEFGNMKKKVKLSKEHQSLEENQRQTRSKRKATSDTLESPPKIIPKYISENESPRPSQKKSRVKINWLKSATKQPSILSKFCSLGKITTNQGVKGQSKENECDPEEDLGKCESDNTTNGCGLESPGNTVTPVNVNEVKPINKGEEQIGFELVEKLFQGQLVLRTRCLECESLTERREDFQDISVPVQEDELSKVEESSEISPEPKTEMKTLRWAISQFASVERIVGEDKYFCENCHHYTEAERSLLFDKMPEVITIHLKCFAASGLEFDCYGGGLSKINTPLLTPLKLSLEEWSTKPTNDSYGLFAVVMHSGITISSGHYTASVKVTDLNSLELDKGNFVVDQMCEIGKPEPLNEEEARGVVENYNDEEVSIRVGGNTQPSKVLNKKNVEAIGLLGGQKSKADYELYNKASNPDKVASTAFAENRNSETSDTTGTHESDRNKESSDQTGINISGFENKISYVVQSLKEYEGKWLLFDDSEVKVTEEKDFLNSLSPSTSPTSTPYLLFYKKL
Method in brief: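 In 50mM HEPES pH 7.8 containing 0.5mM EDTA, 1mM TCEP, 0.1 mg/ml BSA and 0.01% Tween-20, 1nM USP1/UAF1 is exposed to compound for 15 min, then Ub-Rho (150nM final) is added and fluorescence is read over time.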

[14] = molecular target: Flap endonuclease 1 (Homo sapiens) (UniProt P39748); experiment: qHTS Assay for the Inhibitors of FEN1: Confirmatory Assay for Cherry-picked Compounds (AID 720498; active means well fitted curve in the direction sought with a large enough effect; an effect the other way counts as inactive or inconclusive; further: potency means the concentration at half of the fitted maximal effect; nearly all actives have a fitted effect of over 60% in size); settings: FEN1 flap cleavage, TAMRA/BHQ2 fluorogenic DNA substrate
Chain of Flap endonuclease 1 (Homo sapiens) (P39748 whole entry, looked up): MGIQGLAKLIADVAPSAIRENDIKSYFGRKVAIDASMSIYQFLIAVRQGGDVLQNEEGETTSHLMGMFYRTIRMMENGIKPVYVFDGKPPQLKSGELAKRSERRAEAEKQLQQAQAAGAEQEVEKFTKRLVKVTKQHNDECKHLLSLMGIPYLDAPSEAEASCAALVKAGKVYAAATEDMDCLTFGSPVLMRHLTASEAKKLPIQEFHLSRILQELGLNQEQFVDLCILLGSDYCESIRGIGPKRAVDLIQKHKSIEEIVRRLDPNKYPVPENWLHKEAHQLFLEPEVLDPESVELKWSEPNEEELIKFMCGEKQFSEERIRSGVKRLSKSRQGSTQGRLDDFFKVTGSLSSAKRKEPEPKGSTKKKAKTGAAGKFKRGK
Method in brief: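 Human FEN1 (10 nM reagent) was preincubated with compounds for 15 min at room temperature, then 50 nM final double-flap DNA substrate (5'-TAMRA flap, BHQ-2 quencher strand) was added. Fluorescence (ex 525/em 598 nm) was read at 0 and 15 min.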

[15] = molecular target: Cytochrome P450 3A4 (Homo sapiens) (UniProt P08684); experiment: qHTS Assay for Inhibitors and Substrates of Cytochrome P450 3A4 (AID 884; active means well fitted curve in the direction sought with a large enough effect; an effect the other way counts as inactive or inconclusive; further: on the % scale 0 is the no-effect control and ±100 the full control effect; nearly all actives have a fitted effect of over 50% in size)
Method in brief: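 Luminescent readout of luciferin produced by CYP3A4 (20 nM) dealkylation of Luciferin-PPXE, 25 uM (its KM). NADPH-driven reaction ran 60 min at RT after 10 min compound preincubation; data scaled to 57 uM ketoconazole as 100% inhibition.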

CS(=O)(=O)N1CCC2(CC1)CN(c1ccc(-c3ccccc3)cc1)C2
inactive: Potency [1] > 11.4 µM | activity change, negative = inhibition [2] -8.52% | Potency [3] | activity change, negative = inhibition [4] -6.69% | activity, negative = inhibition [5] -25.1% | Potency [6] > 46 µM | Potency [7] | Potency [8] | Potency [9] | Potency [10]

CN(C)C(=O)c1ccc(-c2nc(-n3ccnc3)c3ccccc3n2)cc1
active: Potency [3] 20 µM
inactive: activity change, negative = inhibition [4] 2.92% | activity, negative = inhibition [5] 6.8% | Potency [11] > 46 µM | Potency [6] > 46 µM | Potency [7] | Potency [8] | Potency [12] | Potency [13]

CCC1CCCCN1CCCNC(=O)c1cc2c(Cl)nc3ccccc3c2s1 (centres undefined)
active: Potency [14] 33.8 µM

Cn1cccc1C(=O)N1CCC2(CC1)CCN(c1ncccn1)CC2
inactive: Potency [1] > 11.4 µM | activity change, negative = inhibition [2] 0.908% | Potency [3] | activity change, negative = inhibition [4] 5.08% | activity, negative = inhibition [5] -4.72% | Potency [6] > 46 µM | Potency [7] | Potency [8] | Potency [15]
